Among the data in PubChem BioAssay (NCI) are growth values, retold here.

Common to all, as to assay: NCI-60 one-dose screen, 48 h (100 = growth as untreated, 0 = no growth, -100 = all killed)
What all share (conditions): 10 µM unless noted

In assay [1] the test system is NCI-H23 lung.
Assay [2] concerns NCI-H226 lung.
For assay [3], the system named is NCI-H322M lung.
Assay [4] relates to HOP-62 NSCLC.
The test system of assay [5] is NCI-H460 lung.
In assay [6] the test system is HOP-92 NSCLC.
Assay [7] has as its system NCI-H522 lung.
Assay [8] has as its system A549/ATCC NSCLC.
The test system of assay [9] is 786-0 renal.
The test system of assay [10] is COLO 205 colon.
The subject of assay [11] is DU-145 prostate.
Assay [12] concerns K-562 leukemia.
The test system of assay [13] is MALME-3M melanoma.
For assay [14], the system named is MDA-MB-231 breast.
Assay [15] deals with RXF 393 renal.
Assay [16] concerns SF-268 CNS.
Assay [17] relates to SF-295 CNS.
In assay [18] the test system is SF-539 CNS.
Assay [19] concerns UACC-257 melanoma.
In assay [20] the test system is M14 melanoma.

Each structure is given as a SMILES string. Compounds without any hit were thinned out: in the full panel of roughly 83,000, 20% have a hit.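 For each line, cells grew in 96-well plates with the test compound present at a single concentration for 48 hours.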 Values without a mark were called inactive. Calls of active or inactive are those of the source. How the source made its calls: active means growth percent below 10; inactive means the rest.

On to `COc1ccc(C(Cc2ccccc2)NCCN2CCOCC2)cc1` (stereo not given), for which the growth in assay [1] is 100%; in assay [2], 109%; in assay [3], 95.7%; in assay [4], 93.1%; in assay [5] it was 107%; in assay [6], 106%. In addition, the growth in assay [7] is 71.1%; in assay [8], 97.8%; in assay [9], 89.4%; in [10], 96.1%; in [11], 110%; in [12], 101%. The growth in [13] was 86.8%; in [14] it was 110%; in assay [15] it was 104%; in [16] it was 98%; in assay [17], 99.4%; in assay [18] it was 99.6%. Moreover, the growth is 109% in [19] and 90.6% in [20].

`COc1ccc(-c2cc(-c3ccc(Cl)cc3)c(C#N)c(=O)n2CCCCCC(=O)Nc2ccccc2N)cc1`: the growth in assay [1] is 63.1%; in assay [2] it was 72.9%; in [3] it was 61.4%; in [4] it was 41.8%; in assay [5] it was 26.7%; in assay [6], 13%. Moreover, the growth in [7] was 33.7%; in [8], 35.7%; in [9], 41.5%; in assay [10], 10.1%; in [11], 49.8%; in assay [12], 15%. Besides, the growth in [13] was 39%; in assay [14], 55.6%; in [15], 29.8%; in assay [16], 75.9%; in [17], -19.5% (active); in [18] it was 60%. Also, the growth is 23.4% in [19] and -10.9% (active) in [20].

For the compound `Cc1cc(O)c(C2=NN(c3ccc(S(N)(=O)=O)cc3)C(c3ccccc3O)C2)cc1Cl` (stereo not given), the growth in assay [1] was -19.9% (active); in assay [2], 0.355% (active); in assay [3] it was 46.8%; in assay [4], -3.51% (active); in [5], -47.9% (active); in assay [6] it was 5.49% (active). Besides, the growth in [7] is -56.8% (active); in [8], 3.15% (active); in assay [9], -55.7% (active); in assay [10], -94.4% (active); in assay [11] it was 1.2% (active); in [12], -36.6% (active). The growth is 21.8% in assay [13]; 4.16% (active) in assay [14]; -10.3% (active) in [15]; 10.8% in assay [16]; 58.5% in assay [17]; -21.2% (active) in [18]. Besides, the growth in assay [19] was 66.5%; in assay [20], -68.5% (active).

`O=C(Nc1nc2ccc(F)cc2s1)c1cccnc1Nc1ccc(Cl)cc1Cl`: the growth in [1] is 7.18% (active); in assay [2], 52.6%; in [3] it was 3.83% (active); in assay [4], 63.5%; in assay [5], 5.22% (active); in [6], -6.79% (active). The growth in [7] was 31.8%; in assay [8], 17%; in assay [9], 45.8%; in assay [10], 2.35% (active); in [11], 30%; in assay [12] it was 4.08% (active). The growth in [13] was -15.9% (active); in assay [14] it was 34.5%; in assay [15], 44.4%; in assay [16] it was 28.9%; in assay [17], 4.3% (active); in [18], 43.1%. Further, the growth was 28.1% in assay [19] and 37% in assay [20].

In the case of `O=C(N/N=C/[C@H](O)[C@@H](O)[C@@H](O)[C@H](O)CO)c1ccc(NC(=O)c2cccnc2)cc1`, the growth in assay [1] was 110%; in [2], 106%; in assay [3], 103%; in assay [4] it was 113%; in assay [5], 108%; in assay [6], 111%. For the same compound, the growth was 96.2% in [7]; 102% in assay [8]; 113% in [9]; 110% in [10]; 119% in assay [11]; 110% in assay [12]. Moreover, the growth in [13] was 108%; in assay [14], 100%; in assay [15] it was 121%; in assay [16], 103%; in assay [17] it was 102%; in assay [18], 106%. Besides, the growth is 102% in assay [19] and 114% in [20].

As for `Cc1ccc(C(C)C)cc1C(=O)C[n+]1ccccc1`, the growth was 113% in assay [1]; 105% in assay [2]; 96.8% in [3]; 91.6% in assay [4]; 109% in assay [5]; 100% in [6]. In addition, the growth in assay [7] was 81.7%; in assay [8], 101%; in assay [9], 96.4%; in assay [10], 112%; in assay [11], 107%; in [12] it was 105%. For the same compound, the growth is 95.9% in assay [13]; 112% in assay [14]; 121% in [15]; 98.8% in [16]; 93.5% in assay [17]; 97.1% in assay [18]. In addition, the growth in assay [19] was 115%; in assay [20] it was 95.6%.

As for `O=C(CCc1nnc(-c2c(Cl)cccc2Cl)o1)c1nc2ccccc2[nH]1`, the growth was 61.9% in assay [1]; 83.7% in assay [2]; 76% in assay [3]; 71.6% in assay [4]; 77.3% in assay [5]; 6.67% (active) in assay [6]. The growth in [7] is 49.8%; in assay [8], 69.7%; in assay [9], 73.8%; in [10], 62.6%; in assay [11] it was 82.2%; in [12], 2.22% (active). Also, the growth in assay [13] was 79.3%; in [14], 38.3%; in assay [15] it was 81.5%; in assay [16], 68.1%; in assay [17], 59.5%; in [18], 95.2%. For the same compound, the growth in [19] was 78.6%; in [20], 55.8%.

`CCOC(=O)c1[nH]c(C)c(C(=O)OCc2ccccc2C#N)c1C`: the growth in assay [1] is 69%; in [2], 100%; in assay [3], 88.4%; in assay [4], 68.7%; in [5] it was 83.4%; in [6] it was 47.4%. Also, the growth in assay [7] is 51.8%; in assay [8], 83.6%; in assay [9], 61.2%; in [10], 89.8%; in [11] it was 87.2%; in assay [12] it was 25.6%. The growth in [13] is 66.5%; in assay [14] it was 73.9%; in assay [15], 58.3%; in [16], 72.9%; in assay [17], 75.2%; in assay [18] it was 16.2%. The growth in assay [19] is 114%; in assay [20], 58.9%.
